Results: article PMC5540273 (PLoS ONE, 2017)

Legend:
Details in all cases: concentration: 1 μM,replicates: in singlicate; n = 1
[1] = tested on: CDC2L2
[2] = tested on: T1, CDC2L5
T1 construct: gene CDK13

[3] = tested on: T2, CDK11
T2 construct: gene CDK19

[4] = tested on: CDK2
[5] = tested on: CDK3
[6] = tested on: CDK4-cyclinD1
[7] = tested on: CDK4-cyclinD3
[8] = tested on: CDK4
[9] = tested on: CDK5
[10] = tested on: CDK7
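Note: KINOMEscan kinase panel screen.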

Compound | %Inh [1] | %Inh [2] | %Inh [3] | %Inh [4] | %Inh [5] | %Inh [6] | %Inh [7] | %Inh [8] | %Inh [9] | %Inh [10]
C[C@@H]1CNc2c(sc3ccc4nc(-c5ccc(O)cc5)ccc4c23)C(=O)N1 | 6% | 0% | 37% | 0% | 12% | 30% | 0% | 4% | 25% | 82%
Cn1ccc2ncnc(Oc3ccc(NC(=O)Nc4cccc(C(F)(F)F)c4)c(Cl)c3)c21 | 5% | 0% | 99.8% | 0% | 5% | 8% | 0% | 0% | 0% | 2%
NC(=O)c1ccc(-c2cc3ncnc(SCC(=O)O)c3s2)cc1 | 0% | 0% | 0% | 0% | 0% | 1% | 0% | 0% | 18% | 58%
Cn1ccc2ncnc(Oc3ccc(NC(=O)Nc4cc(C(C)(C)C)on4)c(Cl)c3)c21 | 4% | 26% | 100% | 12% | 2% | 0% | 2% | 2% | 0% | 55%
Cc1ccc(C(=O)Nc2ccc(Oc3ccc4nc(NC(=O)C5CC5)cn4c3)c(F)c2)c(=O)n1-c1ccccc1 | 7% | 0% | 88% | 1% | 36% | 21% | 0% | 0% | 0% | 76%
Cc1n[nH]c2cc(Nc3ccnc(Nc4cccc(CN5CCOCC5)c4)n3)ccc12 [GW682569] | 24% | 0% | 19% | 0% | 5% | 0% | 0% | 31% | 0% | 0%
c1ccc(Oc2ccc(Nc3ccnc4ccc(-c5ccccn5)cc34)cc2)cc1 [GW407034] | 0% | 0% | 12% | 0% | 15% | 0% | 12% | 0% | 93.1% | 0%
CN(c1ccccc1CNc1nc(Nc2ccc3c(c2)CC(=O)N3)ncc1C(F)(F)F)S(C)(=O)=O | 0% | 0% | 0% | 58% | 55% | 0% | 34% | 0% | 83% | 67%
CC(C)c1nc(-c2cccc(NS(=O)(=O)c3ccccc3)c2)c(-c2ccnc(Nc3ccc4c(c3)CN(C)CC4)n2)s1 [GSK1649598] | 24% | 92.7% | 0% | 99.3% | 99.6% | 65% | 44% | 93.7% | 87% | 78%
CSc1nccc(-c2c(-c3ccc(F)cc3)ncn2CCCN2CCOCC2)n1.Cl [SB-217146] | 0% | 0% | 0% | 0% | 0% | 0% | 0% | 16% | 0% | 12%
CCNCC(Cc1ccccc1)NC(=O)c1cc(Br)c(-c2ccnc3[nH]ccc23)s1.Cl.Cl (centres unmarked) [GSK1383280] | 22% | 0% | 39% | 0% | 12% | 0% | 6% | 0% | 0% | 24%
O=C(Nc1cccc(Oc2ccc3nccn3n2)c1)Nc1cccc(C(F)(F)F)c1 | 6% | 13% | 98.7% | 0% | 32% | 33% | 0% | 0% | 0% | 0%
COc1cc2nccc(Nc3ccc(Oc4ccccc4)cc3)c2cc1OC.Cl [GI261656] | 28% | 0% | 0% | 0% | 0% | 0% | 0% | 44% | 0% | 0%
Cn1ccc2ncnc(Oc3ccc(NC(=O)Nc4cncc(C(F)(F)F)c4)c(Cl)c3)c21 | 0% | 51% | 97.7% | 0% | 0% | 0% | 0% | 0% | 0% | 0%
COC(=O)c1cccc(NC(=O)NC2CCN(c3ccnc(NCc4ccc(F)cc4)n3)CC2)c1 [GSK1379860] | 0% | 0% | 12% | 0% | 9% | 0% | 0% | 0% | 2% | 0%
COc1cc2c(Nc3ccc(NC(=O)c4ccccc4)cc3)ncnc2cc1OCCCN1CCOCC1 [GSK301329] | 7% | 0% | 0% | 0% | 2% | 0% | 0% | 7% | 0% | 24%
C[C@@H](Oc1cc(-n2cnc3ccc(-c4ccncc4)cc32)sc1C(N)=O)c1ccccc1Cl [GSK483724] | 7% | 0% | 73% | 30% | 36% | 0% | 0% | 27% | 1% | 0%
